Bead autofluor – counter-screen for toxin protease inhibitors: compound fluorescence. fluorescence intensity (test concentration not listed). AID 624483. hit rate 3.1% among 360,000. compound autofluorescence counterscreen, microsphere flow cytometry; stronger effect = higher value; in the data active means fluorescence intensity above about 16000; inconclusive means no clear call, values can overlap the other calls
Anthrax LF inh2 – blocks Bacillus anthracis lethal factor protease | P15917 | multiplex microsphere protease cleavage assay, LF | inhibition, % at 10 µM | hit rate 0.12% among 360,000; further: plate controls were buffer without enzyme for full effect and enzyme alone for no effect
BoNT-A LC inh2 – BoNT A light chain protease inhibition | hit rate 0.17% among 360,000 | multiplex microsphere protease substrate cleavage, flow cytometry | inhibition, % at 10 µM; further: plate controls were buffer without enzyme for full effect and enzyme alone for no effect
GDH-TPI inh – inhibits GDH-TPI coupling enzymes, artifact for Mtb FBA screen. inhibition, % at 4.8 µM. GDH-TPI coupled enzyme counterscreen, NADH absorbance. AID 588335. hit rate 1.2% among 360,000; in the data active means inhibition above about 30%;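 further: 0% = DMSO wells and 100% = wells lacking the enzyme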
BoNT-F LC inh – BoNT F light chain protease inhibition; Multiplex microsphere protease cleavage assay, flow cytometry; AID 588497; inhibition, % at 10 µM; hit rate 0.22% among 360,000; in the data active means inhibition above about 35%, passing the limit was not always enough; inconclusive means no clear call, values can overlap the other calls; further: plate controls were buffer without enzyme for full effect and enzyme alone for no effect
Mtb FBA inh – inhibitors of M. tuberculosis fructose-bisphosphate aldolase; P9WQA3; purified M. tuberculosis FBA, fluorescence read-out; inhibition, % at 1 µM; hit rate 2.3% among 360,000; in the data active means inhibition above about 27%;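 further: 0% = vehicle and 100% = reference inhibitor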
* marks the source's active call; other numbers are inactive results; ? = inconclusive. The list is not random: actives were taken first. Their share in the collection is about 6.7%. Unless noted, no stated cut-off is given here; in the data, active means inhibition above about 30%; inconclusive means no clear call, values can overlap the other calls; inactive means below that.

SMILES	Bead autofluor	Anthrax LF inh2	BoNT-A LC inh2	GDH-TPI inh	BoNT-F LC inh	Mtb FBA inh
O=C(c1ccncc1)N1CCN(C(=O)c2ccncc2)CC1	22332*	-5	-1	-3	-3	-2
CCOP(=O)(Nc1cccc2oc(=O)c3ccccc3c12)OCC	4129	-1	0	3	1	116*
COc1ccc(C(=O)/C=C/N(C)C)cc1	9250	-8	-1	45*	-6	-1
N#Cc1ccc(NC(=O)C2CC(c3ccc(F)cc3)=NO2)cc1 (stereo unspecified)	22651*	-2	0	-1	-3	2
Cc1cccc(Nc2c([N+](=O)[O-])c(=O)oc3ccccc23)c1	4241	-7	-1	32*	?	-4
C=CCn1c(SCC(=O)N(CC)CC)nc(O)cc1=O	23021*	-2	?	-4	-1	1
Cc1cc(C(=O)N/N=C/c2ccc[nH]2)n[nH]1	2491	-1	0	39*	-1	-4
COc1ccccc1OC(C)c1nnc(SCC(=O)Nc2c(C)n(C)n(-c3ccccc3)c2=O)n1-c1ccccc1 (stereo unspecified)	21279*	-1	4	-5	4	-7
COc1cccc(C(=O)NCCS(=O)(=O)NCc2ccc3c(c2)OCO3)c1	6164	1	-1	7	-8	0
O=C(Nc1c(C(=O)Nc2cccc(F)c2)oc2ccccc12)c1ccc2c(c1)OCO2	8437	-5	0	1	-8	1
CNc1cnc(-c2ccc(F)c(F)c2F)cn1	3934	6	0	10	2	166*
Cc1cc(C)cc(NC(=O)c2ccc([N+](=O)[O-])o2)c1	3659	-6	0	20	-8	-1
COc1ccc2[nH]c3c(c2c1)CCN1C(=O)C(CC(=O)NCc2ccc(OC)c(OC)c2)C[C@H](C(=O)N2CCOCC2)[C@@]31C (stereo partly specified)	4220	-2	0	7	-2	0
O=C1NC(=Nc2ccccc2Cl)S/C1=C\c1cccc([N+](=O)[O-])c1	3446	2	0	22	-2	0
C[C@@H]1CN([C@@H](C)CO)S(=O)(=O)c2ccc(-c3ccccc3)cc2O[C@@H]1CN(C)Cc1ccccc1C(=O)O	3653	-3	0	-11	2	-4
C=CCn1c(=O)c2c(nc3n2CCCN3Cc2ccccc2)n(C)c1=O	4508	-1	0	-6	-9	-1
CCN1CCCC1CNC(=O)C1CCN(Cc2nc(-c3cccc(Br)c3)oc2C)CC1 (stereo unspecified)	18142*	-2	2	6	4	0
CC1(C)C/C(=N\O)c2cc3c(nc2C1)CCCC3	23918*	-1	-3	4	-6	2
COc1ccc(-c2csc(N)n2)cc1	2080	0	-1	-4	3	3
COC(=O)COc1ccccc1/C=C1/NC(=O)NC1=O	2529	1	0	22	0	0
N#Cc1c2n(c3c(=O)n(Cc4ccccc4)cnc13)CCCC2	17920*	-2	-5	9	-7	1
CCOC(=O)c1sc2ncnc(NCC(c3cccs3)N(C)C)c2c1C (stereo unspecified)	24092*	2	1	6	1	9
N#Cc1nc(COc2ccccc2Cl)oc1NCc1ccc(F)cc1	22901*	-6	-6	0	-8	0
COc1ccc(C2=CC(c3ccc(C)cc3)n3nnnc3N2)cc1 (stereo unspecified)	5951	-1	0	25	-8	21
CC(C)(C)NC1=CC(=O)OC12CCCCC2	23197*	-2	1	-9	0	-4
CN1CCN(C(=O)c2cc(Cl)cc(Cl)c2)CC1	4133	-9	0	3	?	-4
CC1CCCC(NC(=O)CSc2nnc(-c3cccnc3)o2)C1C (stereo unspecified)	5162	-4	1	3	0	2
Cc1c([N+](=O)[O-])cc(C(=O)Oc2ccc(Br)cc2C(=S)N2CCCCC2)cc1[N+](=O)[O-]	22033*	-3	?	4	1	-3
COc1cc(NS(=O)(=O)c2ccc(NC(=S)NC(=O)c3ccco3)cc2)nc(OC)n1	4851	-3	-1	4	-12	-8
CCCN(CCC)C(=O)C1CCN(c2ccc(S(=O)(=O)N3CCOCC3)cc2[N+](=O)[O-])CC1	5238	-5	-2	-7	-2	-4
